Screen size: about 52,000 compounds; about 4,300 (8.3%) were called active. No stated cut-off is given here; in the data, active means survival mostly below about 52% (no sharp cut-off); inactive means mostly above about 56%. Only a selection was taken, and actives are over-represented in it overall.
Each compound was assayed on DeltatarO mutant (assay: S. aureus survival, RN4220 and DeltatarO strains – OD600, teichoic acid synthesis inhibitors, primary screen (AID 463173)). Settings: S. aureus RN4220 wild type/DeltatarO growth, OD600, 18 h, active compounds read low, screened at 18.75 µg/mL (by protocol).

Compound | survival
CCOc1cc(C2c3c(oc4cc(C)cc(C)c4c3=O)C(=O)N2CCO)ccc1O (centres undefined) | 68% (inactive)
CC1CCN(c2nnc(-n3cccc3CNc3cccc(F)c3)s2)CC1 | 93% (inactive)
CCC(=O)Oc1cc(C(C)(C)C)cc2cc(-c3nc(-c4ccc(OC)cc4OC)no3)c(=O)oc12 | 89% (inactive)
Cc1cc(C)cc(NC(=O)Cn2c(C(F)(F)F)nc3ccccc32)c1 | 67% (active)
Cc1ccc(NC(=O)N2CC3CCCN3c3ccccc32)cc1Cl (centres undefined) | 62% (inactive)
O=c1[nH]c2cc3c(cc2cc1C(c1nnnn1C1CCCC1)N1CCc2ccccc21)OCCO3 (centres undefined) | 64% (inactive)
Cc1ccc(C(=O)Nc2nnc(S(=O)(=O)N3c4ccccc4CC3C)s2)cc1 (centres undefined) | 30% (active)
Cc1cc(Br)ccc1NC(=O)c1ccc(NS(=O)(=O)c2c(C)noc2C)cc1 | 59% (inactive)
CC1C(=NO)C(C)C(c2ccccc2)NC1c1ccccc1 (centres undefined) | 99% (inactive)
COC(=O)c1c(NC(=O)c2ccc(Cl)c(Cl)c2)sc2c1CCCC2 | 63% (inactive)
Cc1ccccc1NC(=O)c1sc2nc3n(c(=O)c2c1C)N=C(c1ccccc1)CS3 | 88% (inactive)
CCOC(=O)c1c(-c2ccc(C)cc2)csc1NC(=O)c1cc(=O)c2cc(Cl)ccc2o1 | 116% (inactive)
Cc1ccccc1Nc1c(-c2ccc(N3CCOCC3)cc2)nc2ncccn12 | 83% (inactive)
CCn1c(CNC(=O)c2ccc(OC)cc2)nnc1SCC(=O)Nc1cc(C)ccc1C | 112% (inactive)
COc1ccc(NC(=O)CCCS(=O)(=O)c2nc(-c3ccccc3OC)cc(C(F)(F)F)n2)c(OC)c1 | 46% (active)
CC(C)CCNC(=O)C1CCC(Cn2c(=O)c3sccc3n(CC(=O)NC(C)C)c2=O)CC1 (centres undefined) | 95% (inactive)
Cc1cc(/C=C(\C#N)C(=O)Nc2ccccc2)c(C)n1-c1ccc(F)cc1 | 59% (inactive)
Cc1cccc(N2CCN(C(=O)c3ccc(CS(=O)c4cccc(Cl)c4)o3)CC2)c1C (centres undefined) | 51% (active)
CC(C)COc1ccc(C(=O)Nc2cccc(-c3nc4ccccc4[nH]3)c2)cc1 | 43% (active)
Cc1cccc(-n2cc(-c3ccccc3)c3c(NC(C)C)ncnc32)c1 | 107% (inactive)
CN1CCN(C(=O)c2ccc(N(C)S(C)(=O)=O)cc2)CC1 | 107% (inactive)
COC(=O)C1C(=O)NC(S)=C(C#N)C1c1ccccc1Cl (centres undefined) | 89% (inactive)
COc1ccc(C2CC(=O)c3cnc4c(-c5ccccc5)c(C)nn4c3C2)cc1OC (centres undefined) | 54% (inactive)
O=C(Nc1ccccc1)N(Cc1cccc(Cl)c1)c1ccccn1 | 37% (active)
CC(C)(C)C(=O)Nc1ccc2nc(SCCOc3ccccc3Cl)sc2c1 | 89% (inactive)

Compound | survival
Cn1nc(-c2ccccc2F)c2cc(C(=O)NCCc3ccc(Cl)cc3)sc21 | 76% (inactive)
O=C(Cn1nnc2sc(-c3ccccc3)cc2c1=O)Nc1cccc(C(F)(F)F)c1 | 40% (inactive)
Cc1c(Cl)cccc1NS(=O)(=O)c1ccc(NS(=O)(=O)c2ccc3c(c2)OCCO3)cc1 | 13% (active)
Cc1cc2c(n1-c1ccc(C(=O)NCc3cccc(Br)c3)cc1)CCC(C)C2 (centres undefined) | 125% (inactive)
COc1ccc(-c2nnc(Nc3ccc(OC)c(C(N)=O)c3)c3ccccc23)cc1 | 41% (active)
CCCN(C(=O)c1cc2c(=O)[nH]c3ccc(C)cc3c2s1)c1ccc(CC)cc1 | 64% (inactive)
CC(=O)N1CCCc2cc(S(=O)(=O)N3CCC(C(=O)N(Cc4ccccc4)C(C)C)CC3)ccc21 | 76% (inactive)
O=C(Nc1ccc(F)c(Cl)c1)C1CCN(c2ncccn2)CC1 | 63% (inactive)
COc1ccc(-c2nsc(NC(=O)c3cccc(OC)c3)n2)cc1 | 85% (inactive)
CCCCC(=O)OC1=C(C(=O)c2ccccc2)N(C)S(=O)(=O)c2ccccc21 | 104% (inactive)
CCn1cc2nc(SCc3cc(C)ccc3C)n(Cc3ccc(C)cc3)c(=O)c2n1 | 69% (inactive)
COc1ccccc1C(=O)Nc1ccc(-c2nc3ccccc3s2)c(C)c1 | 83% (inactive)
COc1cc2ccccc2cc1C(=O)Nc1cccc(-c2nc3ccccc3o2)c1 | 7% (active)
Cc1ccc(C(=O)CC2(O)C(=O)N(Cc3ccccc3F)c3ccccc32)cc1 (centres undefined) | 60% (inactive)
COc1ccc2nc(NC(=O)c3nc(SCc4ccc(F)cc4)ncc3Cl)sc2c1 | 53% (inactive)
Cc1cccc(NC(=O)c2cnn(-c3ccccc3)c2-n2cccc2)c1C | 77% (inactive)
CCOc1ccc(NC(=O)c2cc(=O)c3ccc(C)c(C)c3o2)cc1 | 60% (inactive)
CS(=O)(=O)n1nc(-c2ccco2)nc1NCc1ccccc1Cl | 61% (inactive)
COc1ccc(CCNC(=O)CCn2c(=O)c3cccn3c3ccc(F)cc32)c(OC)c1OC | 39% (active)
CNS(=O)(=O)c1cn(CC(=O)N2CCN(c3ccc(OC)cc3)CC2)cc1S(=O)(=O)NC | 69% (inactive)
CCc1ccc(CNC(=O)CN2C(=O)CCn3nc(-c4cn(C)c5ccccc45)cc32)cc1 | 81% (inactive)
CCc1ccc(NC(=O)N(Cc2c[nH]c3ccccc23)C2CCCCCC2)cc1 | 102% (inactive)
CCC1CN(C(=O)N2CCC(C(=O)NCCc3ccc(OC)c(OC)c3)CC2)c2ccccc2O1 (centres undefined) | 74% (inactive)
CS(=O)(=O)N1CCC(c2nc3c(nnn3Cc3ccc(F)cc3)c(=O)[nH]2)CC1 | 102% (inactive)

Source: PubChem BioAssay AID463173 (ICCB-Longwood Screening Facility, Harvard Medical School, 2010)
